Measurements published in the OligoGym collection.

target: UBA3; experiment: pooled miR-30 sensor sort-seq; sequence = guide strand; conditions: shRNA

Compared with TTGTCGATAGAAAGTGTCGTTA, TTACATACTCAATACAGTGTTC is higher in sensor-assay potency score (higher = more potent): -0.471 for the first, -0.397 for the second.

First: TAGATAATCCAAAACCTCCTGT
Second: TATATTGTGATGCTCTCTCTAG
The sensor-assay potency score (higher = more potent) of the first is higher: 0.333 for the first, -0.466 for the second.

Going from TTAAAATCTTGAATCTTGTTGA to TTCTTGTCCATCAACAAGCCCC, the sensor-assay potency score (higher = more potent) falls from 0.888 to -0.667.

ATCTACATCATTAAACACCAAG gave a sensor-assay potency score (higher = more potent) of -1.38.

target: UBE2F; experiment: as above; conditions: shRNA

First: ACAAACTGTAACACAGTCCATG
Second: TTTATTCCGGAAGTCCTCCTTG
The sensor-assay potency score (higher = more potent) of the first is lower: -1.41 for the first, -0.121 for the second.

Compared with TTTAACAAGCAATTTGTCTCTC, TTAACAAGCAATTTGTCTCTCA is lower in sensor-assay potency score (higher = more potent): 0.519 for the first, -0.236 for the second.

First: TTTGAGACCATCGTCACGCTTC
Second: TTCTCCATCTACAATGAGCAGT
The sensor-assay potency score (higher = more potent) of the first is higher: 0.155 for the first, -0.914 for the second.

Compared with TTCTGCAGCTTCAATATTCAGT, AACTGTAACACAGTCCATGGGC is higher in sensor-assay potency score (higher = more potent): -0.23 for the first, -0.0499 for the second.

Compared with TAGTCATCCACTTTATTCCGGA, TTCAAGTTCTGCAACCTCTTTA is higher in sensor-assay potency score (higher = more potent): -0.0909 for the first, 0.721 for the second.

Going from TAGCTGAAAACAATGAAGCTTG to TTTGTCTCTCACAGAAACCCTC, the sensor-assay potency score (higher = more potent) falls from -0.377 to -0.658.

target: UBTD2; experiment: as above; conditions: shRNA

Compared with TGGAATACTGTGTCTGTGCTGC, TAACCTGTACAACATAGTCCTT is lower in sensor-assay potency score (higher = more potent): -0.0459 for the first, -0.877 for the second.

Going from AAAACCACCGCTGACTACCTGG to TCGAACTTCATTTTGTCAGTGA, the sensor-assay potency score (higher = more potent) rises from -0.559 to 0.607.

Going from TTCATAGGGAATTTAGAGCAGT to TATGTCGCTCTTTTCCTCTATC, the sensor-assay potency score (higher = more potent) falls from -0.206 to -0.749.

Compared with TACAACATAGTCCTTTGGGATC, TGTGCTGCGAACCACAAGCTTG is higher in sensor-assay potency score (higher = more potent): -1.63 for the first, -1.41 for the second.

Going from TCTTGCTGCGTAGTTGTCCATC to TATGTTTGCACCATCAATGATT, the sensor-assay potency score (higher = more potent) rises from -1.04 to -0.561.

Compared with AACCTGTACAACATAGTCCTTT, TACACTGGAAGCTGATATCTGT is lower in sensor-assay potency score (higher = more potent): 0.105 for the first, 0.00464 for the second.

target: UBXN2A; experiment: as above; conditions: shRNA

Going from TTGTACTTATCTAAACATCTTC to TAATATATCTTGATAACTGGTA, the sensor-assay potency score (higher = more potent) rises from -0.32 to 0.173.

Going from ATAACTTCTGAAATCGTCGTTG to TAACTTCTGAAATCGTCGTTGA, the sensor-assay potency score (higher = more potent) rises from 0.446 to 0.784.

First: TTGATTGTTGATTATTACCAAG
Second: TTAATATATCTTGATAACTGGT
The sensor-assay potency score (higher = more potent) of the first is lower: -1.29 for the first, -0.45 for the second.

Going from TTCTTTATCAAAAATTCCCTGT to TACATCTACCTGTTTCTTCTGT, the sensor-assay potency score (higher = more potent) rises from -0.0297 to 0.409.

TTAAATTTCTGGACAATCCTTT showed a sensor-assay potency score (higher = more potent) of 0.433.
